High-throughput results from PubChem.
Shiga toxin inh: A qHTS for Small Molecule Inhibitors of Shiga Toxin | Vero cells, Shiga toxin protein synthesis inhibition reporter | hit rate 9.2% among 290,000 | inhibition, % at 38.7 µM; in the data active means inhibition mostly above about 28%, no sharp cut-off; inactive means mostly below about 43%
Tb PYK inh: qHTS of Trypanosoma Brucei Inhibitors | TbPYK enzyme, Kinase-Glo Plus ATP luminescence, 45 min | Potency, µM (series often up to 76.8 µM), hits mostly inhibitors | pyruvate kinase (Trypanosoma brucei), Q57TT1 | hit rate 0.12% among 410,000; further: nearly all actives have a fitted effect of over 50% in size
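Activity of T. brucei pyruvate kinase was followed by Kinase-Glo Plus luminescence after the enzyme reacted 45 min at room temperature with 130 uM ADP (final) and substrate. Test compounds were added before ADP at multiple concentrations.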
Cycloheximide cs: Cycloheximide Counterscreen for Small Molecule Inhibitors of Shiga Toxin. hit rate 12% among 300,000. cell reporter, cycloheximide protein synthesis inhibition counterscreen. max response, %; in the data active means max response mostly above about 13%, no sharp cut-off; inactive means mostly below about 14%; further: read at 38.3 µM for the half of the compounds with a filed dose
Giardia FBPA inh: qHTS Assay for Inhibitors of Fructose-1,6-bisphosphate Aldolase from Giardia Lamblia; A8B2U2; purified Giardia FBPA; Potency, µM (highest dose often 59.6 µM), actives largely listed as inhibitors; hit rate 0.71% among 290,000; AID 2451, 2010; further: nearly all actives have a fitted effect of over 55% in size
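40 nM FBPA preincubated 10 min at RT with compound (up to 57.5 uM final), then substrate plus GAPDH/TPI/NAD/arsenate coupling and diaphorase/resazurin added. Fluorescence read after 20 min at RT, 525/598 nm.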
RE007 growth inh: qHTS Assay for Inhibitors of the HIV-1 protein Vpr; S. pombe RE007 Vpr strain, BacTiter-Glo ATP luminescence, 24 h; Potency, µM (series often up to 92.2 µM), actives largely listed as inhibitors; hit rate 0.21% among 360,000; AID 651644, 2012; active means well fitted falling curve with a large enough effect; inconclusive means small, poorly fitted or top-dose-only effect; inactive means no such curve, though single readings can be large or run the other way; further: nearly all actives have a fitted effect of over 50% in size
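Fission yeast RE007 carrying one integrated HIV-1 vpr copy, seeded at OD 0.01 in PMG+AL medium with 23 nL pinned compound. Grown 24 h at 30 degrees; viability read by BacTiter-Glo luminescence after 5 min.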
LmPK inhibitor: qHTS Assay for Inhibitors of Leishmania Mexicana Pyruvate Kinase (LmPK) | purified LmPK, Kinase-Glo ATP luminescence, 1 h | Potency, µM (highest dose often 57.5 µM), most hits filed as inhibitors | hit rate 0.37% among 290,000 | AID 1721, 2009
Target sequence (Q27686 whole entry, looked up): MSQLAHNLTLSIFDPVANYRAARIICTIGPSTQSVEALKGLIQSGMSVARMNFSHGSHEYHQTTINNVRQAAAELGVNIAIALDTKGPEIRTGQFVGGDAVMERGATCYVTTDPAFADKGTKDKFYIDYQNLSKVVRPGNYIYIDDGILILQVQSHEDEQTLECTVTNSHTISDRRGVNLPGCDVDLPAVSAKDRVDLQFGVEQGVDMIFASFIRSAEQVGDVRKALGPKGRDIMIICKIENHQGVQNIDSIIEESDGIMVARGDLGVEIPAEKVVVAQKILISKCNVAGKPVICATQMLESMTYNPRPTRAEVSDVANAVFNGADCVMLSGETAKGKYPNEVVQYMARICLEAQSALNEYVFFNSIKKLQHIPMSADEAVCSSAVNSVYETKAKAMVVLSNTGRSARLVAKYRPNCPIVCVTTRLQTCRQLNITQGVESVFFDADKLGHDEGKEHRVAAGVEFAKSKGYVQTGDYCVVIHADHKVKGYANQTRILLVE
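Purified LmPK (0.1 nM) converted ADP (0.1 mM) to ATP with PEP (0.5 mM) in imidazole buffer pH 7.2 with KCl and MgCl2, 1 h at room temperature. ATP was read by Kinase-Glo luminescence; data normalized to uninhibited and no-enzyme controls.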
Hits are given with their value; [ ] = dose if it differs, or a comment. The entries come from a sample that favours hits as a whole. Unless noted, the call rests on the fitted dose curve; in most records, active means well fitted curve in the direction sought with a large enough effect; inconclusive means small, poorly fitted or top-dose-only effect, or another doubt; inactive means no such curve, though single readings can be large; an effect the other way counts as inactive or inconclusive.

What do the screens show for `Cn1c(-c2nc(-c3ccccc3)cs2)nc2ccccc21`?
Giardia FBPA inh: inactive

Results for Cc1ccc(-c2nc(-c3ccccn3)no2)cc1Cl ?
Shiga toxin inh: inactive; Tb PYK inh: inactive; Cycloheximide cs: inactive; Giardia FBPA inh: inactive; RE007 growth inh: inconclusive; LmPK inhibitor: 14µM

What do the screens show for `Cc1nc2cnc(N3CCN(C)CC3)nc2n(Cc2ccc(F)cc2)c1=O`?
Giardia FBPA inh: inactive

How did Cc1c(O)ccc(/C(Cc2ccc3ccccc3n2)=N\N)c1O do in these assays?
Shiga toxin inh: 68; Tb PYK inh: inactive; Cycloheximide cs: 29; Giardia FBPA inh: inactive; RE007 growth inh: inactive; LmPK inhibitor: inactive

What do the screens show for `COc1ccc2c(c1)CCc1cn[nH]c1-2`?
Shiga toxin inh: inactive; Tb PYK inh: inactive; Cycloheximide cs: 13; Giardia FBPA inh: inactive; RE007 growth inh: inactive; LmPK inhibitor: inactive

What do the screens show for `CCC(C)NC(=O)Cn1c(=O)n(CCCCCC(=O)NCc2ccccc2Cl)c(=O)c2sccc21` (stereo not given)?
Tb PYK inh: inactive

What do the screens show for `O=C(Nc1ccc2c(c1)OCCO2)c1ccccc1F`?
Shiga toxin inh: 50.3; Tb PYK inh: inconclusive; Cycloheximide cs: 46.7; Giardia FBPA inh: inactive; RE007 growth inh: inactive; LmPK inhibitor: inactive

What do the screens show for `COc1ccc(CCC(=O)Nc2nc3ccccc3[nH]2)cc1`?
Shiga toxin inh: inactive; Tb PYK inh: inactive; Cycloheximide cs: 19; Giardia FBPA inh: inactive; RE007 growth inh: inactive; LmPK inhibitor: inactive

How did CCN1CCN(c2cc(C)c3cc(NC(=O)c4ccncc4)ccc3n2)CC1 do in these assays?
Shiga toxin inh: inactive; Tb PYK inh: inactive; Cycloheximide cs: inactive; Giardia FBPA inh: inactive; RE007 growth inh: inactive; LmPK inhibitor: inactive

How did COC(=O)C1=C(C)[C@@H](O)[C@@H](C)[C@](C)(c2cc(OC)c(C)c(OC)c2COc2ccccc2)O1 do in these assays?
Giardia FBPA inh: inactive

What do the screens show for `CNC(=O)Nc1ccc(C2SCCS2)cc1`?
Shiga toxin inh: inactive; Tb PYK inh: inactive; Cycloheximide cs: 17; Giardia FBPA inh: inactive; RE007 growth inh: inactive; LmPK inhibitor: inactive

Results for Cc1cccc(NC(=O)CC2NCCNC2=O)c1 (stereo not given) ?
Shiga toxin inh: inactive; Tb PYK inh: inactive; Cycloheximide cs: 24.1; Giardia FBPA inh: inactive; RE007 growth inh: inactive; LmPK inhibitor: inactive

Results for O=S(=O)(Nc1nc2c(s1)CCCC2)c1ccc(F)cc1 ?
Shiga toxin inh: inactive; Tb PYK inh: inactive; Cycloheximide cs: 21; Giardia FBPA inh: inactive; RE007 growth inh: inactive; LmPK inhibitor: inactive

What do the screens show for `Cc1ccc(C(=O)Nc2ccc(F)cc2F)o1`?
Shiga toxin inh: inactive; Tb PYK inh: inactive; Cycloheximide cs: 44; Giardia FBPA inh: inactive; RE007 growth inh: inactive; LmPK inhibitor: inactive

How did O=C(NC1CCCCC1)C(c1cccs1)N(CCCN1CCOCC1)C(=O)c1ccc(-c2ccccc2)[nH]1 (stereo not given) do in these assays?
Shiga toxin inh: 56; Tb PYK inh: inactive; Cycloheximide cs: 19; Giardia FBPA inh: inactive; RE007 growth inh: inactive; LmPK inhibitor: inactive

Results for O=C(NCC(=O)c1ccccc1)OCc1ccc([N+](=O)[O-])cc1 ?
Tb PYK inh: inactive; Cycloheximide cs: 30; Giardia FBPA inh: inactive; RE007 growth inh: inactive; LmPK inhibitor: inactive

What do the screens show for `O=C(c1cccn1-c1nnc(N2CCCC2)s1)N1CCN(c2ccc(F)cc2)CC1`?
Tb PYK inh: inactive[15.4 µM]

What do the screens show for `CCOC(=O)c1cc(OC(=O)c2cc(OC)cc(OC)c2)n(-c2ccccc2)n1`?
Tb PYK inh: inactive

How did Cc1ccc2nc(N(CCN(C)C)C(=O)c3cc(Cl)sc3Cl)sc2c1 do in these assays?
Shiga toxin inh: 32.8; Tb PYK inh: inactive; Cycloheximide cs: 21.8; Giardia FBPA inh: inactive; RE007 growth inh: inactive; LmPK inhibitor: inactive

How did CCCCC#CC1C=CC(Oc2ccc(OC)cc2)C(CO)O1 (stereo not given) do in these assays?
Giardia FBPA inh: inactive[12.9 µM]

Results for Cc1cc(C(=O)Nc2ccon2)c(C)o1 ?
Shiga toxin inh: inactive; Tb PYK inh: inactive; Cycloheximide cs: inactive; Giardia FBPA inh: inactive; RE007 growth inh: inactive; LmPK inhibitor: inactive

Results for Cc1ccccc1NC(=O)c1cc(=O)c2ccccc2o1 ?
Shiga toxin inh: inactive; Tb PYK inh: inactive; Cycloheximide cs: inactive; Giardia FBPA inh: inactive; RE007 growth inh: inactive; LmPK inhibitor: inactive

How did O=C(NCCc1cccc(Cl)c1)c1ccc2c(c1)OCO2 do in these assays?
Shiga toxin inh: 56.4; Tb PYK inh: inactive; Cycloheximide cs: 32.0; Giardia FBPA inh: inactive; RE007 growth inh: inactive; LmPK inhibitor: inactive

How did C=CCOC[C@@H]1CN2[C@H](c3ccc(Br)cc3)[C@@H](C)CC[C@H]2C(=O)O1 do in these assays?
Giardia FBPA inh: inactive

What do the screens show for `Cc1ccc2c(c1C)NC(=O)CC2c1ccc(Cl)cc1Cl` (stereo not given)?
Tb PYK inh: inactive

What do the screens show for `COc1ccc(NC(=O)CCc2c(C)nc3nc(CNC(=O)OC(C)(C)C)nn3c2C)cc1OC`?
Tb PYK inh: inactive

What do the screens show for `COC(=O)c1ccccc1N=Nc1c(N)n[nH]c1N`?
Shiga toxin inh: inactive; Tb PYK inh: inactive; Cycloheximide cs: inactive; Giardia FBPA inh: inactive; RE007 growth inh: inactive; LmPK inhibitor: inactive

Results for CN1CCN(CCCOc2ccc(-c3ccccc3)cc2)CC1 ?
Shiga toxin inh: 74.6; Tb PYK inh: inactive; Cycloheximide cs: 27.4; Giardia FBPA inh: inconclusive; RE007 growth inh: inactive; LmPK inhibitor: inactive

How did O=C(NCc1ccccc1)c1cc2ccccc2o1 do in these assays?
Shiga toxin inh: inactive; Tb PYK inh: inactive; Cycloheximide cs: 22; Giardia FBPA inh: inactive; RE007 growth inh: inactive; LmPK inhibitor: inactive

Results for O=c1cc(-c2ccc([N+](=O)[O-])cc2)c2ccc(O)cc2o1 ?
Shiga toxin inh: inactive; Tb PYK inh: inactive; Cycloheximide cs: inactive; Giardia FBPA inh: inactive; RE007 growth inh: inactive; LmPK inhibitor: inactive

How did Fc1cc(F)nc(NCc2ccccc2)n1 do in these assays?
Shiga toxin inh: inactive; Tb PYK inh: inactive; Cycloheximide cs: inactive; Giardia FBPA inh: inactive; RE007 growth inh: inactive; LmPK inhibitor: inactive

What do the screens show for `CC(=O)Nc1nc(COc2ccc3ccccc3c2)cs1`?
Shiga toxin inh: 97; Cycloheximide cs: 52; Giardia FBPA inh: inactive; RE007 growth inh: inactive[3.69 µM]; LmPK inhibitor: inactive

How did O=C(c1ccncc1)N1CCC[C@@]2(CCN(Cc3ccccc3)C2)C1 do in these assays?
Tb PYK inh: inactive; Giardia FBPA inh: inactive

What do the screens show for `O=C(CCSCc1ccccc1Cl)N1CCN(c2ccccn2)CC1`?
Shiga toxin inh: 44; Tb PYK inh: inactive; Cycloheximide cs: 41; Giardia FBPA inh: inactive; RE007 growth inh: inactive; LmPK inhibitor: inactive

Results for Cc1ccc(NC(=O)C(OC(=O)c2cnc(C)cn2)c2ccccc2)c([N+](=O)[O-])c1 (stereo not given) ?
Shiga toxin inh: inactive; Tb PYK inh: inactive; Cycloheximide cs: 14.3; RE007 growth inh: inactive; LmPK inhibitor: inactive

How did CCN(CC)S(=O)(=O)c1cccc(-c2n[nH]c(=S)n2Cc2ccccc2)c1 do in these assays?
Shiga toxin inh: inactive; Tb PYK inh: 5.6µM; Cycloheximide cs: inactive; Giardia FBPA inh: inactive; RE007 growth inh: inactive; LmPK inhibitor: inactive
